The record followed here is PubChem BioAssay.

For one test, the target named is Albumin (Bos taurus) (UniProt P02769). As to the kind of experiment: compounds binding labelled BSA control protein – biochemical, small-molecule microarray, Alexa647 label, 635/667 nm fluorescence, artefact control for SMM control protein annotation, profiling panel (AID 1118).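 Further: score merges 667 nm emission intensity and signal-to-noise per printed compound spot.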 Conditions: BSA-A647 binding, fluorescence 635 nm, higher = more signal.
The nature of test [1]: probe aXIP binding to arrayed compounds – biochemical, NeuroSMM set, 635/667 nm fluorescence, primary screen (AID 1119).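 Further: probe is the protein aXip251-270 applied at 1 µg/mL to compound-printed slides; binding of probe to printed compounds measured as 667 nm fluorescence plus signal to noise.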 Conditions: small-molecule microarray, higher = more signal, called active from +8 up or from −8 down.
A short description of test [2]: probe aNOTCH3 binding on compound microarray – biochemical, small-molecule microarray, 635/667 nm fluorescence, primary screen (AID 1120).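 Further: probe is a biotin-tagged antibody raised against NOTCH3 rather than NOTCH3 protein; score merges spot fluorescence near 667 nm with spot signal to noise.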 Conditions: higher = more signal.
A short description of test [3]: probe aNOTCH2 binding on compound microarray – biochemical, small-molecule microarray, 635/667 nm fluorescence, primary screen (AID 1121).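 Further: score merges feature fluorescence read at 667 nm with its signal to noise.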 Particulars: higher = more signal.
For test [4], the target named is Carbonic anhydrase 2 (Homo sapiens) (UniProt P00918). The experiment in a line: compounds binding carbonic anhydrase 2 – biochemical, small-molecule microarray, Alexa647-labelled CAII, profiling panel (AID 1122). Particulars: CAII-A647 binding fluorescence, higher = more signal.
Test [5] can be described thus: COS7 lysate on small-molecule microarray, probe aHis, 635 nm (AID 1123).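 Further: z-score combines 667nm fluorescence intensity with signal-to-noise per printed compound spot.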 Particulars: COS7 cell lysate, fluorescence, higher = more signal.
Test [6] can be described thus: probe aLAP1 signal on lysate-treated microarray – cell lysate, small-molecule microarray, COS7 lysate, primary screen (AID 1124).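 Further: lysate comes from COS7 cells expressing LAP1 and is applied at 0.3 µg/mL; score merges spot fluorescence near 667 nm with signal-to-noise over triplicate slides.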 Particulars: probe aLAP1, fluorescence, higher = more signal.
Another test concerns Sam68 (KHDRBS1). As to the kind of experiment: compounds binding KHDRBS1 protein – biochemical, small-molecule microarray, 635 nm fluorescence, primary screen (AID 1125).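 Further: score merges 667 nm channel intensity with signal to noise over triplicate slides.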 Conditions: higher = more signal.
Test [7] relates to Chordin-like protein 2 (CHRDL2). As to the kind of experiment: compounds binding chordin-like 2 – biochemical, small-molecule microarray, 635 nm fluorescence, primary screen (AID 1126).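 Further: printed compound slides probed with Chrdl2 protein at 4 µg/mL for 1 h at 4 C; score merges 667 nm emission intensity with signal to noise over three replicate slides.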 Particulars: fluorescence 635 nm, higher = more signal.
In test [8] the target is Concanavalin-A (Canavalia ensiformis) (UniProt P02866). The experiment in a line: compounds binding concanavalin A lectin – biochemical, small-molecule microarray, Alexa647 label, 635 nm, artefact control for SMM control protein annotation, primary screen (AID 1127).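 Further: z combines 667 nm emission intensity with signal-to-noise across three replicate slides.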 Particulars: ConA-A647 binding fluorescence, higher = more signal.
Test [9] can be described thus: compounds binding Alexa647 anti-His antibody – biochemical, small-molecule microarray, 635 nm fluorescence, artefact control for SMM control protein annotation, primary screen (AID 1128).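 Further: score merges feature fluorescence with signal-to-noise for each printed compound spot.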 Particulars: higher = more signal.
In test [10] the test system is Human papillomavirus type 1a E7 protein (residues 1-88). The experiment in a line: HPV1a E7 small-molecule binders, primary screen, biochemical, small-molecule microarray, residues 1-88, 635 nm (AID 1129). Conditions: small-molecule microarray binding, fluorescence 635 nm; higher = more signal.
The target in test [11] is Focal adhesion kinase 1 (Homo sapiens) (UniProt Q05397). As to the kind of experiment: PTK2 protein binding on printed compound slides – biochemical, small-molecule microarray, 635/667 nm fluorescence, BSA, DTT, primary screen (AID 1130).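 Further: composite of spot emission at 667 nm and signal to noise over triplicate slides.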 Conditions: 635 nm fluorescence, higher = more signal.
Test [12] deals with Fibrinogen (Alexa647-labelled). The experiment in a line: Alexa647-fibrinogen binding to printed small molecules – biochemical, small-molecule microarray, 635/667 nm fluorescence, artefact control for SMM control-protein annotation, profiling panel (AID 1131).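 Further: z-score merges 667 nm fluorescence with per-spot signal-to-noise over triplicate slides.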 Particulars: fibrinogen-A647 binding fluorescence, higher = more signal.
The target in test [13] is Follistatin (Homo sapiens) (UniProt P19883). As to the kind of experiment: FST protein binding to printed compounds – biochemical, small-molecule microarray, 635/667 nm fluorescence, primary screen (AID 1132). Conditions: 635 nm fluorescence, higher = more signal.
Test [14] addresses Fibroblast growth factor 2 (Homo sapiens) (UniProt P09038). The experiment in a line: basic fibroblast growth factor binding to printed compounds – biochemical, small-molecule microarray, 635/667 nm fluorescence, primary screen (AID 1133). Conditions: FGF2, fluorescence 635/667, higher = more signal.
Test [15] can be described thus: JC-1 mitochondrial potential readout, lung cancer cells – cell-based, A549, JC-1 fluorescence, basal, 24 h, 100 nL, profiling panel (AID 1138).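 Further: A549 lung adenocarcinoma cells under basal conditions with no added stimulus; test concentration not given here.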 Conditions: higher = more signal.
The test system of a further test is Lefty1. The experiment in a line: Lefty1 protein binding to printed compounds – biochemical, small-molecule microarray, 635/667 nm fluorescence, primary screen (AID 1139). Particulars: fluorescence 635/667, higher = more signal.
The subject of test [16] is wheat germ agglutinin (Triticum aestivum), Alexa647-labelled. As to the kind of experiment: Alexa647-WGA lectin binding to printed small molecules – biochemical, small-molecule microarray, 635/667 nm fluorescence, artefact control for SMM control-protein annotation, profiling panel (AID 1140).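 Further: score merges 667 nm feature emission with signal to noise over triplicate slides.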 Conditions: WGA-A647 binding, 635 nm fluorescence, higher = more signal.
In test [17] the target is Luciferin 4-monooxygenase (Photinus pyralis) (UniProt P08659). As to the kind of experiment: inhibition of purified Photinus pyralis luciferase – biochemical, luminescence, purified enzyme, 2006 set, primary screen (AID 1141).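 Further: cell-free assay with purified firefly luciferase at 100 ng per well in PBS; test concentration not given here.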 Particulars: purified firefly luciferase, SteadyGlo luminescence, 30 min; higher = more signal, called active from +8 up or from −8 down.

Active and inactive are the calls of the source.

Chain of Fibroblast growth factor 2 (Homo sapiens) (P09038 whole entry, looked up): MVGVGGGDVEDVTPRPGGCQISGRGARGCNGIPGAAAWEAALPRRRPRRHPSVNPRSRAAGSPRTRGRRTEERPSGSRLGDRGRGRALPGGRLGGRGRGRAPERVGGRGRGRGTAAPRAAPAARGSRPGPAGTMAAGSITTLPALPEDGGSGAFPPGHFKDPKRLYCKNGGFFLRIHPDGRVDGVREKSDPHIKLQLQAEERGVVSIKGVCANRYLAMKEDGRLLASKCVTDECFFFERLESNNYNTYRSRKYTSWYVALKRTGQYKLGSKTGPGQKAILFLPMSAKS
Chain of Concanavalin-A (Canavalia ensiformis) (P02866 whole entry, looked up): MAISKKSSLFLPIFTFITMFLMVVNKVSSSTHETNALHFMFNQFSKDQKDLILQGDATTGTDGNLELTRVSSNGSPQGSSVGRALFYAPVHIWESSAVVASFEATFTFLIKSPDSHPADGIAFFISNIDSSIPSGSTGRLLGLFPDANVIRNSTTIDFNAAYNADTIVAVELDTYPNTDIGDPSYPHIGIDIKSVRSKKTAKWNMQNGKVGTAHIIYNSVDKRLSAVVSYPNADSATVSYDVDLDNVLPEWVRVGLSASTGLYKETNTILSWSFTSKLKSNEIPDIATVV
Chain of Luciferin 4-monooxygenase (Photinus pyralis) (P08659 whole entry, looked up): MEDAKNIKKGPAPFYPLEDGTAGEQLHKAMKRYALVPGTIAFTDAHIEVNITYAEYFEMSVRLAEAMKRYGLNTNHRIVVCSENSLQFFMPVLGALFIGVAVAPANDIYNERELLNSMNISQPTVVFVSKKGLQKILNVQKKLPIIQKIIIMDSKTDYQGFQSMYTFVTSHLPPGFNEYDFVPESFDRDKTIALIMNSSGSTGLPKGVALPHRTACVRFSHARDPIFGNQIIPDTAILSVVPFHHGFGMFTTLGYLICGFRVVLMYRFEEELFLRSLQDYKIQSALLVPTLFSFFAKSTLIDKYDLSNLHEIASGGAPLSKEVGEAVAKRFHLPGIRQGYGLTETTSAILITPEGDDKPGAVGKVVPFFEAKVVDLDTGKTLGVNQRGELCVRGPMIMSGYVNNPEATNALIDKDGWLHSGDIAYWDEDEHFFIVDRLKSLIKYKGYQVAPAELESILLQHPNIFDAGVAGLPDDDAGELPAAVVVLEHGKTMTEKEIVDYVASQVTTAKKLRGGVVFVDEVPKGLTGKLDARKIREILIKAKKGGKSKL
Chain of Follistatin (Homo sapiens) (P19883 whole entry, looked up): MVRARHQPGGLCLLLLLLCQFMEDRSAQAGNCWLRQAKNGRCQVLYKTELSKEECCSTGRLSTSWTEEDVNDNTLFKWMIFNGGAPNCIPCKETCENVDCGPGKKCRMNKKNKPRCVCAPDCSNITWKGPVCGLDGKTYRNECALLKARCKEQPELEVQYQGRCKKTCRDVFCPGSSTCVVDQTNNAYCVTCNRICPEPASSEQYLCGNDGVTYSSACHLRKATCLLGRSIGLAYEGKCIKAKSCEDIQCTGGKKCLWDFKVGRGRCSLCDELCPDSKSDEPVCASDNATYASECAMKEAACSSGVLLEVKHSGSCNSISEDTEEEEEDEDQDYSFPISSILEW
Chain of Albumin (Bos taurus) (P02769 whole entry, looked up): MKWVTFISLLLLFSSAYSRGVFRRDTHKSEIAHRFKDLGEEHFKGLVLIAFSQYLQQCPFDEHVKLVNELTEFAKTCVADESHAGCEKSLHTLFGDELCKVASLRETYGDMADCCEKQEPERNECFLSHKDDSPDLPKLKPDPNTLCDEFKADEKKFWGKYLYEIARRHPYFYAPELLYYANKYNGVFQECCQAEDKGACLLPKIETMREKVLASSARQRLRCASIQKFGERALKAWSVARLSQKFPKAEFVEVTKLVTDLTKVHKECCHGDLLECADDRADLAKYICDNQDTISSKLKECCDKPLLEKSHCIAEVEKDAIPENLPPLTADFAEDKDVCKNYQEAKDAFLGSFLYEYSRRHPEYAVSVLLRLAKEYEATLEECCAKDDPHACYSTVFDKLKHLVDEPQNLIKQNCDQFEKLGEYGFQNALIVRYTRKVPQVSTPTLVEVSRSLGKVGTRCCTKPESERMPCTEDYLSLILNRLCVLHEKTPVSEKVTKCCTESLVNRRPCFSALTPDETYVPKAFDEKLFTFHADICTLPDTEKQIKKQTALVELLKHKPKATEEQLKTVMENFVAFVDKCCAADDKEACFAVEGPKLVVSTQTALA
Chain of Focal adhesion kinase 1 (Homo sapiens) (Q05397 whole entry, looked up): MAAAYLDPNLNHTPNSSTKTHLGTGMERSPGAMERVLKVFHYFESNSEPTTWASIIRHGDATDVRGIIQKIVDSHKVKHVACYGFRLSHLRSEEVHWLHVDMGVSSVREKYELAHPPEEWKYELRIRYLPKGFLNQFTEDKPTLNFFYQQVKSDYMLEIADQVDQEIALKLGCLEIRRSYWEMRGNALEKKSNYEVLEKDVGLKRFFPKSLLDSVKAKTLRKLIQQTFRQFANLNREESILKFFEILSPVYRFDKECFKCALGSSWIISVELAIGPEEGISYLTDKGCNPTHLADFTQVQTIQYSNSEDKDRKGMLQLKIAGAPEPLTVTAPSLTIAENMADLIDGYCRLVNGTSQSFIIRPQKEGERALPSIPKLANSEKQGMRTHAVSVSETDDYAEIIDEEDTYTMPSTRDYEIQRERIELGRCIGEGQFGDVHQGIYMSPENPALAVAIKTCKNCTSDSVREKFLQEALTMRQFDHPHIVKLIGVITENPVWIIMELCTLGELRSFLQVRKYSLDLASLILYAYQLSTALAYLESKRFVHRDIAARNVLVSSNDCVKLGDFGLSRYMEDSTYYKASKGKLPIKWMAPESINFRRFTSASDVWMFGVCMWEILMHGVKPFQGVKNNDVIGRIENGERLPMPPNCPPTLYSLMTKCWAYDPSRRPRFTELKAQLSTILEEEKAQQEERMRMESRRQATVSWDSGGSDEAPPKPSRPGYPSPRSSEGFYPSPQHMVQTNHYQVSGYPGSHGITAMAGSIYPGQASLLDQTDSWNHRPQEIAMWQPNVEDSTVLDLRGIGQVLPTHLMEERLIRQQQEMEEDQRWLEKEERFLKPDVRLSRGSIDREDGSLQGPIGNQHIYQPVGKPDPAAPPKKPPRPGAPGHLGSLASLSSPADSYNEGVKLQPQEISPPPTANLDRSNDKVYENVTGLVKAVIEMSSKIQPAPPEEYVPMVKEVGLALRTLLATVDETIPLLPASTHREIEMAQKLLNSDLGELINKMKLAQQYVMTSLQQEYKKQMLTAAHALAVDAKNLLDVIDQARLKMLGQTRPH

Take `O=C(NCC(O)CO)[C@@]1(Cc2ccccc2)N=C(c2ccc(OCCCO)cc2)O[C@H]1c1ccccc1` (stereo not given in full): the composite z-score with Albumin (Bos taurus) was found to be 0.944; in test [2], 0.331; in test [3], 0.257; in [4] it was 0.852; in [5], 2.83; in test [6], 1.01. For the same compound, the composite z-score in the test with Sam68 (KHDRBS1) was 1.24; in test [7] it was -1.34; in [8], 0.785; in test [9], 3.21; in [10] it was 1.2; in [11], 0.0855. Besides, the composite z-score was 0.956 in [12]; 1.29 in [13]; 0.331 in test [14]; -0.836 in the test with Lefty1; 0.922 in test [16]. In test [1], the composite Z-score was 0.805 (inactive). Moreover, the results for the z-score in test [15] and in test [17] were 1.44 and -1.6 (inactive), respectively.
As to `CC(C)(C)OC(=O)CC[C@@]1(C(=O)N2CCOCC2)N=C(c2ccc(OCCCO)cc2)O[C@@H]1c1ccccc1N=[N+]=[N-]`, the composite z-score is 0.899 with Albumin (Bos taurus); 0.336 in [2]; -0.0463 in [3]; 0.74 in test [4]; 3.35 in test [5]; 1.51 in test [6]. Besides, the composite z-score in the test on Sam68 (KHDRBS1) is 1.3; in test [7], -0.16; in [8], 1.14; in test [9], 3.1; in [10], 1.29; in test [11], 0.288. The composite z-score in [12] was found to be 1.01; in test [13], 1.36; in test [14] it was 1.22; with Lefty1, 0.885; in [16] it was 0.987. Also, the composite Z-score in [1] is 0.817 (inactive). Besides, the figures for the z-score in test [15] and in test [17] were 1.9 and -10.6 (active), respectively.
For the compound `NC(=O)NCC#Cc1ccc2c(c1)[C@]1(C(=O)N2)[C@H](c2ccccc2OCCO)N2[C@H](c3ccccc3)[C@H](c3ccccc3)OC(=O)[C@H]2[C@@H]1C(=O)N1CCCCCCC1`, the composite z-score turned out to be 0.0389 in the test with Albumin (Bos taurus); 1.72 in [2]; 0.813 in [3]; 0.951 in test [4]; 3.72 in test [5]; 1.86 in test [6]. Besides, the composite z-score in the test on Sam68 (KHDRBS1) was 1.29; in [7], 1.05; in test [8] it was 1.11; in test [9] it was 0.443; in [10], 1.25; in [11], 2.2. In addition, the composite z-score in [12] is 0.505; in [13], 1.37; in [14], 0.927; with Lefty1, 0.912; in test [16] it was 1.46. For the same compound, the composite Z-score in [1] is 4.09 (inactive). In addition, the z-score in test [15] is -0.724; in [17], -0.87 (inactive).
Turning to `O=C1O[C@H](c2ccccc2)[C@H](c2ccccc2)N2[C@H]1[C@@H](C(=O)NC[C@H](O)c1ccccc1)[C@]1(C(=O)Nc3ccc(C#CC4(O)CCCCCC4)cc31)[C@H]2c1ccccc1OCCO`, the composite z-score with Albumin (Bos taurus) was 0.574; in [2] it was -0.0694; in [3] it was 0.0785; in test [4] it was 0.411; in test [5] it was 1.45; in test [6] it was 1.29. Moreover, the composite z-score with Sam68 (KHDRBS1) turned out to be 1.32; in test [7], 0.117; in test [8], 0.8; in test [9], 1.26; in test [10], 1.19; in test [11], 0.412. The composite z-score came out at 0.494 in test [12]; 1.26 in test [13]; 1.54 in test [14]; 0.586 in the test with Lefty1; 0.794 in test [16]. In addition, the composite Z-score in [1] was 0.228 (inactive). Besides, the results for the z-score in [15] and in test [17] were -1.24 and 0.361 (inactive), respectively.
On to `CS(=O)(=O)CCOC(=O)C1=CC(c2ccc(CO)cc2)=CC(c2cccs2)N(Cc2cccc(OC(F)(F)F)c2)C=C1C(=O)OCCS(C)(=O)=O` (stereo not given), for which the composite z-score in the test with Albumin (Bos taurus) was 0.735; in test [2] it was 0.152; in test [3] it was -0.0259; in test [4], 0.664; in test [5], 1.68; in test [6], 0.442. In addition, the composite z-score was 1.13 in the test with Sam68 (KHDRBS1); 0.217 in test [7]; 0.911 in [8]; 0.419 in test [9]; 0.969 in test [10]; 0.513 in test [11]. For the same compound, the composite z-score in test [12] amounted to 1.01; in [13] it was 1.21; in test [14], 0.0903; in the test on Lefty1, 0.836; in test [16] it was 0.929. Also, the composite Z-score in [1] was -0.0662 (inactive). Moreover, the z-score was 1.91 in test [15] and -1.86 (inactive) in test [17].
Take `Cn1c2c(c3ccccc31)C(=O)C1NC2C=CC1(C)C(=O)OCc1ccccc1` (stereo not given): the composite z-score in the test with Albumin (Bos taurus) was 0.445; in [2], -0.242; in test [3], -0.166; in test [4] it was 0.682; in test [5] it was 1.77; in test [6], 1.46. In addition, the composite z-score in the test with Sam68 (KHDRBS1) is 1; in [7] it was -2.55; in [8], 0.909; in test [9] it was 0.262; in [10] it was 0.291; in test [11] it was 0.0584. For the same compound, the composite z-score in [12] was 0.351; in [13] it was -2.07; in [14], -2.05; in the test on Lefty1, -1.82; in test [16] it was 0.757. Further, in test [1], the composite Z-score was -0.0597 (inactive). The z-score was -0.591 in test [15] and 1.15 (inactive) in test [17].
With `O=C(N1CCCCC1)[C@]1(CCS(=O)(=O)c2ccccc2)N=C(c2ccc(OCCCO)cc2)O[C@@H]1c1ccccc1`, the composite z-score came out at 0.431 in the test with Albumin (Bos taurus); 0.381 in test [2]; 0.0161 in test [3]; 0.639 in [4]; 2.08 in test [5]; 0.165 in [6]. The composite z-score was 1.27 in the test on Sam68 (KHDRBS1); -0.457 in [7]; 1.18 in test [8]; 3.05 in test [9]; 1.22 in test [10]; 1.29 in [11]. Besides, the composite z-score in test [12] was found to be 0.949; in test [13], 1.18; in test [14], 0.619; in the test on Lefty1, 0.211; in test [16], 1.31. In addition, in test [1], the composite Z-score is 1.77 (inactive). Moreover, the z-score in test [15] is -0.913; in test [17], -0.149 (inactive).
In the case of `COc1ccc(C(=O)Nc2cccc(CN3C(=O)[C@@]4(O[C@@H](CC(=O)N5Cc6ccccc6C[C@H]5CO)[C@H]([Si](C)(C)c5ccc(OC)cc5)[C@H]4C)c4ccccc43)c2)cc1`, the composite z-score with Albumin (Bos taurus) is -1.04; in test [2], 0.127; in [3], -0.14; in [4], 0.576; in test [5] it was 1.15; in test [6], -0.0148. Besides, the composite z-score with Sam68 (KHDRBS1) turned out to be 1.04; in test [7], 1.38; in [8], 1.08; in [9] it was 1.37; in test [10] it was 0.86; in test [11], 0.469. The composite z-score came to 0.622 in test [12]; 1.13 in [13]; 1.25 in test [14]; 1.57 with Lefty1; 0.29 in [16]. Besides, the composite Z-score in test [1] was 0.008 (inactive). Besides, the z-score in [15] is 0.68; in [17], -1.52 (inactive).
Turning to `Cc1ccc([C@H]2C(C(=O)O)=C[C@@H](C(C)C)N2S(=O)(=O)c2ccc(C)cc2)cc1`, the composite z-score with Albumin (Bos taurus) was 0.284; in test [2], 0.0596; in test [3], 0.0161; in test [4] it was 0.772; in [5] it was 2.86; in test [6], -0.134. In addition, the composite z-score was 1.3 in the test with Sam68 (KHDRBS1); -0.209 in test [7]; 0.555 in [8]; 1.96 in test [9]; 1.29 in [10]; 1.3 in [11]. Further, the composite z-score in [12] was 0.956; in test [13] it was 0.126; in test [14], -0.376; in the test on Lefty1, -0.297; in test [16], 0.133. Besides, the composite Z-score in [1] is -0.236 (inactive). The z-score in test [15] was -0.209; in test [17] it was 1.85 (inactive).
